Screening data (PubChem BioAssay)
This is a sample that favours compounds with a hit; in the whole collection about 6% have one here.
DRD3 antagonist – antagonists of human D3 dopamine receptor | max response, negative = inhibition, % | 360,000 compounds, 2.5% hits | D3R cells, DiscoveRx beta-arrestin luminescence, antagonist mode; active compounds read low; in the data active means max response below about -50%; inconclusive means no clear call, values can overlap the other calls; further: on the % scale 0 is the no-effect control and ±100 the full control effect
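Cells expressing the human receptor were seeded at 1500 cells/well, incubated overnight at 37 degrees C in 5% CO2, then exposed to library compounds with dopamine controls for 90 minutes at 37 degrees C before luminescent detection.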
D3 ag – activates the human D3 dopamine receptor; P35462; D3R DiscoveRx beta-arrestin cells, luminescence, 90 min; max activation, %; 410,000 compounds, 0.58% hits; AID 652048; in the data active means max activation above about 30%; further: 0% is about no effect
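Agonist mode: compounds and dopamine controls were applied to plated cells for 90 min at 37 degrees C after an overnight attachment at 1500 cells/well. Luminescent read-out followed 30 - 60 minutes at room temperature with DiscoveRx detection reagent.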
D1 antag – blocks dopamine activation of the human D1 receptor. HEK293 TREx D1 cells, calcium flux, dopamine EC80; active compounds read low. activity change, negative = inhibition, % at 10 µM. 360,000 compounds, 3.2% hits; in the data active means activity change below about -30%; further: on the % scale 0 is the no-effect control and ±100 the full control effect
Target sequence (P21728 whole entry, looked up): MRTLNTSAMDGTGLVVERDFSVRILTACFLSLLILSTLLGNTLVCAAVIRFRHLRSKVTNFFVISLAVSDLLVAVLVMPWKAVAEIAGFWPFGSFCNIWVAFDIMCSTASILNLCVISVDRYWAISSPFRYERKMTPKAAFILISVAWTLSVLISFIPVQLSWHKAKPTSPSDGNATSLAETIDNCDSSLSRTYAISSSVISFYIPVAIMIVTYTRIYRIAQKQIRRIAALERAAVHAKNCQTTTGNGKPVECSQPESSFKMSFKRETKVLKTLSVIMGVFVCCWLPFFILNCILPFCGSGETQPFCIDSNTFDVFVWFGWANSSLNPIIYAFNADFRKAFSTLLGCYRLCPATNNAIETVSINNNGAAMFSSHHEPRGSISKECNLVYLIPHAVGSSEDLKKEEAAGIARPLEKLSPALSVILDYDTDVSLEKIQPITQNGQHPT
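Antagonism measured as reduced calcium response to an EC80 dopamine addition following 180 s compound pre-read; cells were inducible HEK293 Trex D1 plated overnight at 30 C, read kinetically at 1 cycle/sec.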
D1 ag – agonists of human D1 dopamine receptor; activation, % at 2 µM; 360,000 compounds, 1% hits; P21728; HEK293 T-REx D1 cells, calcium flux, agonist mode; in the data active means activation above about 30%; further: 0% is about no effect
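Agonism was scored from calcium flux recorded over 180 s (1 read/s) after pintool compound addition, following a 10-cycle baseline. Cells were inducible force-coupled HEK293 TREx D1, plated overnight at 30 C and loaded with no-wash calcium dye.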
D1 PAM – potentiators of human D1 dopamine receptor. 360,000 compounds, 0.036% hits. potentiation, % at 10 µM. P21728. HEK293 TREx D1 cells, calcium flux, dopamine EC20 potentiation; in the data active means potentiation above about 30%; further: 0% is about no effect
The depositor's hits bear a star; ? = inconclusive; . = no result given.

SMILES	DRD3 antagonist	D3 ag	D1 antag	D1 ag	D1 PAM
Cc1c(Cl)cccc1NC(=O)CC(c1cccs1)N1Cc2ccccc2C1=O (stereo not drawn)	.	-12	8	9	-1
CC(C)(C)c1ccc(C(=O)NCCN2CCOCC2)cc1	1	-4	.	.	.
COc1ccc(-n2cc(CN[C@H]3CCCCNC3=O)c(-c3cccc(F)c3)n2)cc1	15	1	17	2	-6
CCOC(=O)c1c(C)oc2ncnc(N3CCN(c4ccccc4)CC3)c12	.	2	-45*	-1	1
O=C(/C=C/c1ccc2c(c1)OCO2)NCCSCc1ccc(Cl)cc1	6	-7	-26	11	-9
COc1ccc(/C=C2\SC(=S)N(c3cccnc3)C2=O)cc1	17	6	8	5	3
Cc1cc(C)c(C(=O)N(C)CC2CCCN(CCc3ccccc3F)C2)o1 (stereo not drawn)	-15	-26	-67*	1	-2
CCCCNC(=S)N(Cc1ccco1)Cc1cc2cc3c(cc2[nH]c1=O)OCCO3	12	6	-46*	-1	-5
O=C(CCC1N=C2c3ccccc3N=C(SCc3ccc(F)cc3)N2C1=O)NC1CCCCC1 (stereo not drawn)	.	-4	2	0	-2
O=C(CN1CCN(Cc2ccc(F)cc2Cl)C1=O)NCCCN1CCOCC1	-12	-4	9	0	-1
C[N+](C)(C)CCOc1ccc([N+](=O)[O-])cc1	5	6	-31*	3	0
COc1ccccc1-c1cc(C(=O)N2CCc3ccccc3C2)c2ccccc2n1	.	.	-86*	4	-6
C=CCn1c(SCC(=O)Nc2sccc2C(N)=O)nc2sc(CC)cc2c1=O	75	35*	-10	1	-5
CN(Cc1ccccc1)C(=O)CN1C(=O)CSc2ccc(S(=O)(=O)N3CCOCC3)cc21	.	-6	-12	-2	1
C=CCOc1c(CNc2ccc3[nH]c(=O)[nH]c3c2)cccc1OC	7	6	4	2	-2
C=CCc1ccccc1OCC(O)CNC (stereo not drawn)	-64*	3	-19	7	-6
CCC(C)c1ccc(NC(=S)Nc2ccc(OC)c(OC)c2)cc1 (stereo not drawn)	?	5	-7	-2	-6
CCCN(c1ccccc1F)S(=O)(=O)c1cc(-c2cc(C)no2)ccc1OC	0	-2	-46*	6	-8
O=C(c1ccc([N+](=O)[O-])cc1[N+](=O)[O-])N1CCCC1	1	1	4	0	-3
CC1Nc2ncnc(N3CCOCC3)c2N(Cc2ccc(Cl)cc2)C1=O (stereo not drawn)	?	-3	9	2	-2
Cc1ccc(Cl)cc1NC1=C/C(=N\S(=O)(=O)c2cccs2)c2ccccc2C1=O	-108*	-36	1	1	16
COc1cccc(-c2c(-c3cc(OC)cc(OC)c3)n(C)c3ccc(-c4ccc5[nH]ccc5c4)cc23)c1	30	32*	.	0	1
CCn1ccc(C(=O)Nc2ccccc2Cl)n1	-96*	-10	-1	2	-4
COc1ccccc1CNC(=O)CN1C(=O)COc2ccc(S(=O)(=O)N3CCC(C)CC3)cc21	.	3	8	2	3
Cc1nc2c(=O)n(C)c(=O)[nH]c2n1Cc1ccccc1	-62*	-2	0	5	-4
SMILES	DRD3 antagonist	D3 ag	D1 antag	D1 ag	D1 PAM
O=C(C/C(=N/O)c1ccccc1O)C(F)F	-18	-8	-32*	3	-7
Brc1cccc(OCCCCN2CCCCC2)c1	-92*	-29	18	9	-2
CO[C@H]1C[C@H](O[C@@H]2/C(C)=C/C[C@@H]3C[C@@H](C[C@]4(CC[C@H](C)[C@@H](C5CCCCC5)O4)O3)OC(=O)[C@@H]3C=C(C)/C(=N/O)[C@H]4OC/C(=C\C=C\[C@@H]2C)[C@]43O)O[C@@H](C)[C@@H]1O	.	-3	.	.	.
O=C(COCc1cc(-c2cccs2)on1)NCc1ccccc1Cl	.	-10	1	0	0
O=c1c2ccccc2nc(/C=C/c2ccc(O)cc2)n1CCc1ccccc1	20	-3	-41*	3	-7
CCCCOc1ccc(C(=O)Nc2cc(C)c(OCC(=O)N3CCOCC3)c(C)c2)cc1	10	3	-40*	5	-28
CCN(CC)S(=O)(=O)c1ccc(Oc2ccccc2OC)cc1	3	-11	-15	8	-3
Cc1ccc(CSc2nc3ccc(NC(=O)COc4ccccc4)cc3s2)cc1	.	6	16	3	2
CCn1c(=O)c(-[n+]2ccccc2)c(O)c2ccccc21	-26	1	-35*	2	2
